From PubChem BioAssay
MgrA-DNA mod: alters Staphylococcus aureus MgrA binding to DNA. fluorescence polarization. inhibition, % (no concentration beside the values). 84,000 tested, 0.13% active. AID 602314; in the data active = inhibition above about 30%, passing the limit was not always enough;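 also: 0% = protein plus DNA without compound and 100% = DNA alone without protein; higher means less MgrA bound to DNA so lower polarization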
* hit, by the source's call. The full list was thinned out, with hits kept by preference.

SMILES	MgrA-DNA mod
O=C1NC(=S)N(c2ccccc2)C(=O)/C1=C/C=C/c1ccco1	80*
CN1CCc2c(C#N)c(Cl)nc(NCc3ccccc3)c2C1	-1
CN(C)C(=O)Oc1cc(C(F)(F)F)nc(C2CC2)n1	0
COc1ccc(-n2c(C)cc(/C=C3/C(=O)NC(=O)N(Cc4ccco4)C3=O)c2C)cc1	7
CCOC(=O)C1=C(c2ccccc2)N(CC(N)=O)C(=O)C12C(C#N)=C(N)Oc1ccccc12 (stereo not given)	-2
O=C1NC(=S)N(c2ccc(Br)cc2)C(=O)/C1=C\c1ccc(-c2ccccc2C(=O)O)o1	16
CN1C(=O)/C(=C/c2ccc(I)o2)C(=O)NC1=S	98*
CCN1C(=O)NC(=O)/C(=C\c2cn(CC(=O)N3CCCCC3C)c3ccccc23)C1=O (stereo not given)	15
C=CCN1C(=O)/C(=C/c2ccco2)C(=O)NC1=S	38
CCN(CC)C(=O)N[C@@H]1CC2c3cccc4[nH]cc(c34)CC2N(C)C1 (stereo not given in full)	0
CN1CCc2[nH]c(=S)c(C#N)c(-c3ccccc3)c2C1	10
Cc1nc2cc(CCl)ccc2s1	5
O=c1cccc2n1CC1CNC[C@@H]2C1	0
COc1cc(NC2=NCCS2)c(Cl)cc1Cl	-2
CN1CCc2c(C#N)c(N)n(N)c(=S)c2C1	161*
